# Compound activity (PubChem)
# ABCB6 inh 2: ABCB6 transporter inhibitors, primary screen, K562-ABCB6 cells, flow cytometry, MLPCN library; AID 602162, 2011; 0.19% of 360,000 active; fluorescence ratio to DMSO, % at 10 µM; K562-ABCB6 porphyrin accumulation, 1 h; active compounds read low; ATP-binding cassette sub-family B member 6 (Homo sapiens), Q9NP58;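 active = fluorescence ratio to DMSO below 75%, the collection mean minus 3 SD; inconclusive = too few cells collected in the well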;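 also: signal is porphyrin accumulated inside mitochondria; lower ratio means ABCB6 inhibition with less porphyrin fluorescence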
# MLLE-PAM2 inh: inhibitors of PABP1 MLLE–PAM2 peptide binding, primary screen, biochemical, fluorescence polarization, FITC-PAM2, GST-MLLE; inhibition, % at 20 µM; Polyadenylate-binding protein 1 (Homo sapiens), P11940; 0.36% of 360,000 active; in the data active = inhibition above about 35%, passing the limit was not always enough
# eIF4H FP inh: human eIF4H binding inhibitors, primary screen, translation initiation inhibitor project, biochemical, uHTS, fluorescence polarization; Eukaryotic translation initiation factor 4H (Homo sapiens), Q15056; eIF4H fluorescence polarization binding assay; inhibition, % at 35 µM; 0.94% of 290,000 active; AID 2012, 2009;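 also: calls also rest on retests at 20 µM and on dose response follow-up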
# AI-2 QS mod: Vibrio harveyi AI-2 quorum sensing modulators, primary screen, JMH597 strain, luminescence/OD600 ratio; 0.4% of 300,000 active; AID 2094, 2009; Vibrio harveyi JMH597 AI-2 luminescence/OD600 ratio, 9 h; active compounds read low; strain lacks LuxN and CqsS sensors; 0 = neutral-control median; activity change, % at 7.5 µM; in the data active = activity change below about -75%, passing the limit was not always enough; inconclusive = no clear call, values can overlap the other calls;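 also: luminescence divided by OD600 gain over 9 h not by final OD600 alone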
# PHOSPHO1 block: PubChem AID 1565; Phosphoethanolamine/phosphocholine phosphatase (Homo sapiens), Q8TCT1; recombinant PHOSPHO1, absorbance phosphatase assay; inhibition, % at 13.3 µM; 1.1% of 290,000 active; in the data active = inhibition above about 60%
# PABP FP inh: PABP poly(A) RNA binding inhibitors, primary screen, biochemical, fluorescence polarization, uHTS; calls only at 35 µM; 1% of 290,000 active; Polyadenylate-binding protein 1 (Homo sapiens), P11940; AID 2014, 2009;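 also: calls also rest on retests at 20 µM and on dose response follow-up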
# Hits are given with their value; - = inactive; ? = inconclusive; . = not tested or not shown; + = active, no number. An excerpt weighted towards active compounds, which were near 2.6% of everything screened. Unless noted, no rule for the calls is given here.
SMILES,ABCB6 inh 2,MLLE-PAM2 inh,eIF4H FP inh,AI-2 QS mod,PHOSPHO1 block,PABP FP inh
CC(NC(=O)COC(=O)c1cc([N+](=O)[O-])ccc1N1CCOCC1)c1ccccc1 (stereo not given),-,-,-,-,61,-
O=C(/C=C/c1ccco1)Nc1cccc(NC(=O)/C=C/c2ccco2)n1,-,-,?,-,-,-
CCCCN1CCc2[nH]c(=S)[nH]c(=O)c2C1,-,48.7,-,-,-,-
CC1C2(C)OCC(C#N)(C(=N)O2)C1(C#N)C#N (stereo not given),.,.,63,-,-,+
COc1ccc(S(=O)(=O)C(C#N)c2nc3ccccc3nc2N2CCCC(C)C2)cc1 (stereo not given),-,-,-,-,-,-
O=C(c1ccccc1)c1coc2c1C(=O)c1ccccc1C2=O,-,-,-,-,-,-
COC(=O)N1C(=O)[C@](c2ccsc2)(C(C)C)N1C(=O)OC,-,-,-,-,67,-
CCCc1c(-c2ccc(F)cc2F)ncn1Cc1ccccc1OC,-,.,.,.,.,.
CCCN(CCC)C(=O)c1ccc2c(=O)n(Cc3ccco3)c(=S)[nH]c2c1,-,-,-,-,-,-
Cc1ccc(-n2c(Cc3ccccc3)n[nH]c2=S)cc1,-,-,-,-,101.4,-
NC(=O)CN(c1ccccc1)C1SC(=O)N(Cc2ccccc2)C1=O (stereo not given),-,45,-,-,-,-
COCCCNC(=O)c1cc2cc(Br)ccc2oc1=O,-,-,-,-,-,-
Cc1nc2scc(-c3ccccc3)c2c(=O)n1N,-,-,-,-,-,-
CC(=O)c1cc2cc(O)ccc2o1,-,-,-,-,89,-
CCC1CCCCN1C(=S)NC(=O)c1cccc([N+](=O)[O-])c1 (stereo not given),-,42,-,-,-,-
COc1ccc(OC)c(N2C(=O)[C@@H]3C(c4ccccc4Cl)=NO[C@@H]3C2=O)c1,-,-,81.1,-,-,+
CCN(CC)Cc1c(O)c(Cl)cc2c(C)cc(=O)oc12,-,40.8,?,-,-,-
Cc1ccc(N2C(=O)SC(N(CC(=O)O)c3cccc(C)c3)C2=O)cc1 (stereo not given),-,-,-,-,-,-
CC(C)(C)OC(=O)N1CCC[C@@H]1C(=O)NCc1ccccc1Cl,-,.,.,.,.,.
COC(=O)c1sccc1NC(=S)Nc1ccccc1,-,-,-,-,-,-
c1ccc(CCc2nn3c(Cn4nnc5ccccc54)nnc3s2)cc1,-,-,-,-,-,-
O=C(Cn1cnc2sc3c(c2c1=O)CCCC3)NCC(=O)Nc1ccc(F)cc1F,-,-,-,-,64.9,-
O=C1COc2ccccc2C(c2nc3ccccc3[nH]2)N1Cc1ccccc1 (stereo not given),-,.,.,.,.,.
N#CC1=C2SCN(c3ccc(F)cc3)CN2C(=O)CC1c1cccc(F)c1 (stereo not given),-,-,43,-,64,-
CCNC(=S)N/N=C/c1cn(Cc2ccccc2F)c2ccccc12,-,-,-,-,-,-
SMILES,ABCB6 inh 2,MLLE-PAM2 inh,eIF4H FP inh,AI-2 QS mod,PHOSPHO1 block,PABP FP inh
O=C(N/N=C/c1sc(=O)[nH]c1-[n+]1ccccc1)c1ccccc1[O-],-,61,-,-,-,-
CCOC(=O)C1=NOC(CNC(=O)c2ccccc2Cl)C1 (stereo not given),-,-,-,-,-,-
CC(=O)NC(c1ccc(F)c(F)c1)c1nc(-c2ccc3c(c2)OCO3)cs1 (stereo not given),-,-,.,.,.,.
CC(C)c1ccc(NC(=O)COc2ccccn2)cc1,-,-,-,-82.7,-,-
Cc1cn([C@H]2C[C@H](O)[C@@H](/C=C/C(=O)NCCC(c3ccccc3)c3ccccc3)O2)c(=O)[nH]c1=O,-,-,.,.,.,.
Cc1ccc(NC(=O)c2cc(S(=O)(=O)N3CCc4ccccc43)cn2C)cc1,-,-,-,-,-,-
O=C1c2ccccc2C(=O)N1Nc1ccccc1,-,-,-,-,-,-
CN(CCc1ccccn1)C(=O)CCC1CCCN(C(=O)c2ccsc2)C1 (stereo not given),-,-,-,-,61,-
COC(=O)C1C(O)C(C)C(O)C(C)(O)/C=C\C=C(/C)C(=O)Nc2c(C)c(OC(C)=O)c3c(c2O)C(=O)C(C)=C2OCOC(=C23)/C(C)=C/C(C)(O)C(O)C(C)C1O (stereo not given),-,-,-,-160,-,-
O=C(c1ccc2c(=O)n(Cc3ccco3)c(=S)[nH]c2c1)N1CCN(Cc2ccccc2)CC1,-,-,-,-,-,-
O=C(NNC(=O)c1cc2cc(Br)ccc2oc1=O)c1ccc(O)cc1O,-,-,85,-,-,+
CC(=O)c1ccc(S(=O)(=O)N2Cc3ccccc3CC2C(=O)O)cc1 (stereo not given),-,-,98.6,-,-,+
CCCSc1nc(C)c(-c2csc(C(C#N)=C3CCCC3)n2)cc1C#N,-,-,59,-,74,+
CCOC(=O)c1cc(C(=O)c2ccccc2O)cn2c(=O)c3c(C)c(C)sc3nc12,.,.,72.7,-,-,-
Cc1nonc1NC(=O)CSc1nc2ccccc2o1,-,-,83,-,-,+
CNC(=O)COC(=O)c1c2c(nc3ccccc13)CCC2,-,-,66,-,-,-
CCSc1nccc(-c2nn(-c3ccc(C)cc3)ccc2=O)n1,-,-,-,.,-,-
CCCCCCCCN1C(=O)[C@H](CC(=O)N2CCCCC2)C[C@@]2(C(=O)OC)CCCCC=C12,-,.,.,.,.,.
COC(=O)c1cc(O)cc(OC)c1Oc1cc(C)cc(O)c1C(=O)O,-,-,89.9,.,-,+
O=Cc1cn(-c2ccccc2)nc1-c1ccc(F)cc1,-,-,-,-,.,-
NC(=O)CSc1nnc(COc2ccccc2)n1Cc1ccco1,-,-,-,-,-,-
CCN(CC)c1c(C)nc2ccc(C(=O)Nc3cc(-c4ccccc4)ccc3OC)cn12,-,-,.,.,.,.
CCn1c(N)c(C(=O)N2CCOCC2)sc1=S,-,-,-,-,69,-
O=C(Cc1ccc(Cl)cc1Cl)Nc1cccc(S(=O)(=O)Nc2ccccc2F)c1,-,-,-,-,74,-
COc1ccc(CNC(=O)C2Cc3c(-c4ccc5c(c4)OCO5)ccnc3O2)cc1OC (stereo not given),-,-,.,.,.,.
CN1c2cccc3cccc(c23)N(C)C1(C)C,-,-,73.2,-,-,+
CCNC(=O)C1(C)CCCN(C(=O)c2cc(-c3ccccc3)cs2)C1 (stereo not given),-,-,.,.,.,.
